Measured values reported in PubChem BioAssay (NCATS).
Where “and” joins values, the source holds several entries; their conditions need not be identical. Identical values can stand only once. Results filed as inconclusive are left out. Entries that show only a call come without a potency. Values without a mark were called inactive. Calls of active or inactive are those of the source. The call rests on the fitted dose curve; in most records, active means well fitted cell-killing curve with a large enough effect; inconclusive means small, poorly fitted or top-dose-only effect, or effect the other way; inactive means no such curve, though single readings can be large or run the other way.

Experiment: Viability qHTS for spleen associated tyrosine kinase inhibitor (SYKi) drug resistant MV4-11 cells (AID 1963824); further: nearly all actives have a fitted effect of over 35% in size
Details: SYKi-resistant MV4-11 viability, CellTiter-Glo, 72 h; series mostly up to 45 µM
Procedure, shortened: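 CellTiter-Glo luminescence, read 10 min after reagent addition, reports viability after a 72 hr compound exposure. Cells are an MV4-11 line made resistant to SYK inhibition, seeded at 500 per well onto compound-containing plates.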
Potency means the concentration at half of the fitted maximal effect.

SMILES	Potency	viability, % of control
CC12CCC(OC3OC(CO)C(O)C(OC4OC(CO)C(O)C(O)C4O)C3O)CC1CCC1C2CCC2(C)/C(=C3/COC(=O)C3)CCC12O (stereo unspecified)	inactive	
C=C[C@H]1C(O[C@@H]2O[C@H](CO)[C@@H](O)[C@H](O)[C@H]2O)OC=C2C(=O)N3CCc4c([nH]c5ccccc45)[C@H]3C[C@H]21 (stereo partly specified)	inactive	
C#CCN(Cc1cc2c(=O)[nH]c(C)nc2cc1Br)c1ccc(C(=O)NCc2cccnc2)cc1	inactive	
COc1cc2c(c(OC)c1O)C(c1ccc(O)cc1)C1C(=O)OC3C(COC(=O)C1=C2)OC(CO)(OC1OC(COC(=O)/C=C/c2ccc(OC4OC(C)C(O)C(O)C4O)cc2)C(O)C(O)C1O)C3O (stereo unspecified)		81.2% [at 9.25 µM]
CC(=O)N1CCN(C(=O)Cc2ccc(Nc3ncc(F)c(Nc4ccc(C(=O)Nc5ccccc5Cl)cc4)n3)cc2)CC1	0.517 µM (active)	
CCOC(=O)c1cnc2ccc(-c3cncc(NS(=O)(=O)c4ccccc4)c3)cn12	0.231 µM (active)	
CCCc1cc(C)[nH]c(=O)c1CNC(=O)c1cc(-c2ccc(N3CCN(C(C)C)CC3)nc2)cc2c1cnn2C(C)C	8.2 µM (active) and 8.33 µM (active)	
CC1=C2CC3C(CCC3(C)O)C(C)(O)CC2OC1=O (stereo unspecified)	inactive	
CC(C)(C)Nc1nc(Nc2ccc(C(N)=O)cc2)cc(N)c1C#N	2.31 µM (active)	
C=C1C(=O)O[C@@H]2/C=C(\C)CC/C=C(\C)CC[C@@H]12	2.59 µM (active)	
COC(=O)C1=C[C@@H](O)[C@@H](O)[C@H](O[C@@H]2O[C@H](CO)[C@@H](O)[C@H](O)[C@H]2OC(=O)/C=C/c2ccccc2)C1	inactive	
C=C1CC[C@]2(C(=O)O[C@@H]3O[C@H](CO)[C@@H](O)[C@H](O)[C@H]3O)CC[C@]3(C)C(=CCC4[C@@]5(C)C[C@H](O)[C@@H](O[C@@H]6O[C@H](C(=O)O)[C@@H](O)[C@H](O)[C@H]6O)[C@](C)(C=O)C5CC[C@]43C)C2C1 (stereo partly specified)		87.9% [at 9.25 µM]
C/C(=C/CO)CC[C@@H]1[C@@]2(C)CCC[C@](C)(C(=O)O)C2CC[C@@]1(C)O (stereo partly specified)	inactive	
C[C@@H]1O[C@@H](O[C@H]2[C@H](OC(=O)[C@]34CCC(C)(C)C[C@H]3C3=CCC5[C@@]6(C)CC[C@H](O[C@@H]7O[C@H](C(=O)O)[C@@H](O)[C@H](O)[C@H]7O[C@@H]7O[C@H](CO)[C@H](O)[C@H](O)[C@H]7O)[C@@](C)(C=O)C6CC[C@@]5(C)[C@]3(C)C[C@H]4O)O[C@H](C)[C@H](O[C@@H]3O[C@H](C)[C@H](O)[C@H](O)[C@H]3O)[C@@H]2O)[C@H](O)[C@H](O)[C@H]1O[C@@H]1OC[C@@H](O)[C@H](O[C@@H]2O[C@H](CO)[C@@H](O)[C@H](O)[C@H]2O)[C@H]1O (stereo partly specified)		5.67% [at 4.97 µM]
COC(O)(CC(C)C)C1Oc2cc(C)[nH]c(=O)c2O1 (stereo unspecified)	inactive	
Cc1ccc(C2(C(=O)N3CCC(n4nc(-c5ccccc5)oc4=O)CC3)CC2)cc1	inactive	
CC1=C2C[C@H]3O[C@@]3(C)CCC3O[C@@]3(C)C[C@@]2(O)OC1=O (stereo partly specified)	inactive	
C[C@@H]1C(=O)O[C@H](C)[C@H]1CC(=O)[C@](C)(O)[C@H]1CC[C@@]2(O)C3=CC(=O)[C@@H]4C[C@@H](O)[C@@H](O)C[C@]4(C)C3CC[C@]12C (stereo partly specified)	inactive	
COc1cc(/C=C2\CCCN([C@@H](C)c3ccc(F)cc3)C2=O)ccc1-n1cnc(C)c1	5.17 µM (active)	
COc1c(Nc2ncc(Cl)c(N[C@H]3[C@@H](C(N)=O)[C@@H]4C=C[C@H]3C4)n2)ccc2c1CC[C@@H](N1CCOCC1)CC2	0.291 µM (active)	
C=C1CCC2C(C)(CO[C@@H]3O[C@H](CO)[C@@H](O)[C@H](O)[C@H]3O)C(O)CCC2(C)C1C(=O)CC1=CCOC1=O (stereo partly specified)	inactive	
O=C(O)c1ccc(OC2OC(CO)C(O)C(O)C2O)cc1 (stereo unspecified)	inactive	
C=C1C(=O)OC2C3=C(C)C(=O)CC3C(C)CC(O)C12 (stereo unspecified)	6.51 µM (active)	
COC(=O)/C=C/c1ccc(O[C@@H]2O[C@H](CO)[C@@H](O)[C@H](O)[C@H]2O)cc1	inactive	
CNc1nc(-c2ccc3c(N)n[nH]c3c2)cc(N2CC(C(=O)NC3CCCCC3)CCC2C)n1 (stereo unspecified)	4.61 µM (active)	
O=C1NC(=O)/C(=C\c2ccc3nccc(-c4ccncc4)c3c2)S1	0.517 µM (active)	
